PubChem BioAssay AID1508600 (Functional Genomics Laboratory (NCATS/FGL), 2020)
In all, about 53,000 sequences went through this assay and about 3,700 (7%) were called active. The sample as a whole holds a higher share of actives than the screen did. Unmarked numbers belong to inactive results.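 Rule for the calls: active = gene knockdowns whose robust z-score for IL-1 alpha signal is at least 2 or at most -2, so actives lie on both sides; inactive = the rest.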

Assay: Components of the Cytosolic LPS Sensing Pathway: Gene Identification via Genome-wide siRNA Screen;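 note: robust z of the log signal after scaling to non-targeting control siRNA wells of the plate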
Conditions: RAW264.7 macrophages, IL-1a HTRF, actives lie on both sides, screened at 100 nM (by protocol), cells primed 5 h with Pam3CSK4 first
Summary of the method: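 RAW264.7; siRNA 100 nM final, RNAiMAX, 48h 37 degrees C; Pam3CSK4 5 h; LipidA + TransIT-TKO 24 h; IL-1a HTRF; CellTiter-Glo viability; robust z vs negative-control median.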

Row | Sequence | z-score
1 | GGAAAUGCUUCUGAGCUAGTT against Desi2 | 1.71
2 | GGCUGUCUUUGUUCCAGUATT against Tnfrsf10b | 0.218
3 | GGGCUAUCGGUUGACAAAUTT against Riok2 | 1.67
4 | GGAAAUAUUGUCAUCAUGGTT against Olfr1302 | -0.483
5 | GGUCCAUUGCUAAAGACUGTT against Tcf19 | 0.0971
6 | GCUUCUGUUAUGAGGCUCATT against Hif1a | -2.52 (active)
7 | GGCAAUGAGUUCUGGAGUGTT against Capn8 | -0.928
8 | GGUCUGAGCUUCCAAUAACTT against Reep5 | 0.183
9 | GUUUGUCUAGCUUCAGAUGTT against Rims4 | 1.78
10 | GGAUCAACUGGUGACACAGTT against Preb | -0.00996
11 | GCAAACCUUCGGUCUUGCCTT against Cd5l | -0.364
12 | GGAGCCUCAGGUCCAAAUGTT against Fancd2os | 1.89
13 | GGAGUGAAAUAUGGAGUUGTT against Dhrs7b | 0.787
14 | GGACAGAUACGUUAUCAAGTT against Il3 | 1.31
15 | GGACAAUUCCAGUCAAUAATT against Ccdc115 | -1.01
16 | GGCAUGCCUGUUGCUAUGATT against Cyp3a44 | 0.182
17 | GGUUCAGUUUUGGCUGGCUTT against Olfr558 | 2.04 (active)
18 | GGGCUGAUCUUUUUAACUGTT against Tpm3 | -0.581
19 | CCUGUGGAUUACGGCCUCATT against Ube3b | -0.282
20 | GCCACUAAAUCCUGUUUCCTT against Ydjc | -0.0858
21 | GGACUUAUCAAGCUGGUUUTT against Rps25 | -1.48
22 | GCUUCCUACCAUGAUGGUCTT against Otol1 | 2.13 (active)

Row | Sequence | z-score
23 | GGCUCUAAGCUAAAUAAAGTT against Kbtbd4 | -0.249
24 | GGAUACCUACCUGGACAGUTT against Dlgap4 | -1.23
25 | GCCAGAGUGUCGAAUAUCATT against Dll4 | -0.417
26 | GGUAGUUGUUCUAUGUUUUTT against Olfr967 | -1.07
27 | GGUGGACAUGUGGAAUGAUTT against Ubxn11 | 0.463
28 | GGAGCUCUUUUUGAACACUTT against Sgcg | 0.946
29 | UAUUAAACUCUUGAGACCGTT against Oxa1l | -0.571
30 | GGUAUAUUGUGCCAGCACATT against Olfr705 | 0.00345
31 | GGCUACCGAGACAAUGCUUTT against Pcmtd1 | 0.232
32 | GCCUAAGAUCUGGACCUAATT against Timm44 | -0.35
33 | CCUGACAGUAGUUACUAUUTT against Olfr1154 | -0.945
34 | GGUCCAUUACGUGCGCUUATT against Cage1 | -0.00235
35 | GGGAAAGCCAUCCUUCACUTT against Erich5 | 0.288
36 | GGAUGAGGAGAUAAAGUCUTT against Misp | -0.981
37 | GGAACAAGGAAGUUAAGGATT against Olfr1044 | 0.251
38 | GGAAACAUAACCUUCAAUGTT against Wdr3 | 1.13
39 | GCUCGAGAGUACUGUAGGCTT against Kat8 | -2.41 (active)
40 | CCCUAUUGAUUCAACUUGGTT against Samt4 | 0.253
41 | GCUUCUAAAUUUGGUUCUGTT against 9830163H01Rik | -0.389
42 | GCAACUCAGCUGUUGUGAGTT against Ifitm2 | 2.99 (active)
43 | GGAAGCAGUUCAUGUUAAGTT against Dtx4 | 1.12
44 | UUUACCUUGUCACCGUCUUTT against Olfr1029 | 1.03

Row | Sequence | z-score
45 | GGUACGAAGAAGACAAAAATT against Tnfsf9 | -0.0411
46 | GCUCCCAAGUUUACCCAGCTT against Mybphl | 0.505
47 | GGAGUAUGAUAAUGAACCATT against Areg | -0.0698
48 | CCUUAUUUGUCCAUAAAAGTT against Pkdrej | 2.43 (active)
49 | GCACUAUGGUAUUGAAAUUTT against Armc5 | 0.635
50 | GGGUUCACGAAAGAGUAAATT against Clcn5 | -1.21
51 | GAAAGGAAAGCUAGCCAUGTT against Gm5622 | 0.614
52 | CCAAAAGAGUUUUACAGGGTT against Lhx9 | -0.119
53 | CCUGAUCUCAGCCUAUACUTT against Rapgef6 | -2.26 (active)
54 | UUGUUAUAGCACUUCCAAATT against Vwa3b | 2.12 (active)
55 | GGAUCUGAUCCAGACUUCUTT against Ndrg1 | 2.05 (active)
56 | GCCUUAGGAAAUUCUCAAUTT against Rbm12b2 | 0.334
57 | GGAUCAAUCCACAGACGACTT against Dbr1 | 1.56
58 | GGGUAUUAAGCAGGGAUCGTT against 1810009A15Rik | 1.11
59 | GCGUAUUUUAUGGAUGAAATT against Nfkbiz | -2.42 (active)
60 | CCAUGCACAAUUACAAGCUTT against Ret | -0.000288
61 | CCUUUUAGGGAAAUUUGCATT against Mcm9 | 0.651
62 | GGGACAGUUAGUCAGUAAGTT against Pus7l | 0.196
63 | GGUAAAUGAUCUGAAAAUGTT against Rps6ka6 | -0.46
64 | GCCCUCCAACCUCGAUAACTT against Shisa7 | 2.9 (active)
65 | CGCAGAGAAGGUCAUUAAATT against Il1f5 | 0.519
66 | GGUCGAUGCAAAGAUGCUGTT against Smoc1 | 0.811

Row | Sequence | z-score
67 | CCCAGUUAGAAUUGUUAUCTT against Snx16 | 1.29
68 | GGCUUUUGAGAAUUCAUUCTT against Kcna5 | 2.75 (active)
69 | GGAAACAAGGGACUCUGUATT against Col4a4 | 0.906
70 | GGAAGAUUUCACAUCUCAGTT against Pdia5 | -0.528
71 | GGUCUAUCAGAUCAUCAAATT against Pde8a | 0.584
72 | GGAGCAUCUAUGAUUACAATT against Iqcg | 3.24 (active)
73 | CGCGUAUCUGACCAGGUCATT against Ermard | 0.889
74 | GCAGAAGAAGAAGGGUUCCTT against Emx1 | 3.59 (active)
75 | GGUAGAAGUGAAAAAGAUATT against Bhmt | -0.386
76 | GGCAUGGAAGGCUAAACAGTT against Slc25a17 | -1.98
77 | GGUGAUUUUCGAUAUACACTT against Dclre1b | 0.257
78 | GGAUCUCGCUGGCAAUAAUTT against Gpr45 | -0.222
79 | CGAAACACCAGAUGUAUUCTT against Gck | -0.551
80 | AGCUGCUCUGAGUUAGAAATT against Scd2 | 0.934
81 | CGUACAGUGAUGAUUUUGATT against Cep162 | 0.218
82 | GGGUACAUCUAACUUGAAUTT against Tnfrsf10b | -0.411
83 | GGAGCAAGACAUAUAGAAATT against Spsb2 | 2.26 (active)
84 | GGAAAUCUAUUUCAUUGACTT against Zcchc10 | 0.956
85 | CGACAAGAAGACUUCGAAUTT against Mnt | -1.28
86 | GCACCUUCAACCAACAAGGTT against Dph3 | -0.311
87 | GGCACUUAAGUAUUCUUCATT against Wac | -0.412
88 | GGGUACAAGCUUAUCAAUATT against Trpm6 | 4.91 (active)

Row | Sequence | z-score
89 | GCAGCGGAGGGUCAAAGAATT against Pym1 | 0.783
90 | GCUUUAUUCACUCACUUUCTT against Chsy3 | 0.814
91 | CCACGCUACAUGCAAUGGCTT against Itpka | 0.0149
92 | GGACUAAGAUUUGUGUUAGTT against Ccdc127 | 2.15 (active)
93 | GGGAAGAUUUUUCUGAUCUTT against Kcnk13 | -1.52
94 | GCUUGGGUAAUAGAAAUCATT against Btnl1 | 0.6
95 | GGCAACUAAGGCUAAGAAGTT against H1f4 | -1.89
96 | CCUAACGGUCAGAAGUUGATT against Ccng1 | 0.39
97 | GGCUUAAUUGCUAGCCAAGTT against Slc7a13 | 0.849
98 | CUCCCUGGCAUUAAUCCGUTT against Tepp | 0.0788
99 | GGCUUCCAAGCCUAAAGCUTT against H1f3 | -0.266
100 | CCAAUUUCCUUUCAGACUGTT against Cxxc4 | -1.2
101 | GGAGCAGACUUUAAAAUGATT against Stau1 | -0.626
102 | GGCCCAAACACGUGUAAAATT against Kdm5b | 0.322
103 | GGAAUGUUUGGUGCUAUGATT against Flvcr2 | 3.4 (active)
104 | CCCUAGAAUUAUAUCCUGUTT against Col4a1 | -0.494
105 | GGUGCUGAGGCUGAUUCUCTT against Capn15 | 3.35 (active)
106 | GGAUCAACAUCAGAGUUCUTT against Zfp119b | -0.562
107 | GCUCAGUACCGCACAACCATT against Dus3l | -0.827
108 | GGACAUUGCUAACUGCCUUTT against Snx16 | 2.37 (active)
